Data published in PubChem BioAssay (NCATS).
Records with an inconclusive call do not appear. Entries that show only a call come without a potency. Activity calls are given as the source filed them. Unless noted, calls come from the whole dose curve; as a rule, active = well fitted curve in the direction sought with a large enough effect; inconclusive = small, poorly fitted or top-dose-only effect, or another doubt; inactive = no such curve, though single readings can be large; an effect the other way counts as inactive or inconclusive.

Columns and labels:
[1] = target: Luciferin 4-monooxygenase (Photinus pyralis) (UniProt P08659); assay: Biochemical firefly luciferase enzyme assay for NPC (AID 624030); note: nearly all actives have a fitted effect of over 70% in size; note: potency is the fitted concentration of half-maximal effect; settings: purified P. pyralis luciferase, luminescence, 5 min; series mostly up to 58.6 µM
Chain of Luciferin 4-monooxygenase (Photinus pyralis) (P08659 whole entry, looked up): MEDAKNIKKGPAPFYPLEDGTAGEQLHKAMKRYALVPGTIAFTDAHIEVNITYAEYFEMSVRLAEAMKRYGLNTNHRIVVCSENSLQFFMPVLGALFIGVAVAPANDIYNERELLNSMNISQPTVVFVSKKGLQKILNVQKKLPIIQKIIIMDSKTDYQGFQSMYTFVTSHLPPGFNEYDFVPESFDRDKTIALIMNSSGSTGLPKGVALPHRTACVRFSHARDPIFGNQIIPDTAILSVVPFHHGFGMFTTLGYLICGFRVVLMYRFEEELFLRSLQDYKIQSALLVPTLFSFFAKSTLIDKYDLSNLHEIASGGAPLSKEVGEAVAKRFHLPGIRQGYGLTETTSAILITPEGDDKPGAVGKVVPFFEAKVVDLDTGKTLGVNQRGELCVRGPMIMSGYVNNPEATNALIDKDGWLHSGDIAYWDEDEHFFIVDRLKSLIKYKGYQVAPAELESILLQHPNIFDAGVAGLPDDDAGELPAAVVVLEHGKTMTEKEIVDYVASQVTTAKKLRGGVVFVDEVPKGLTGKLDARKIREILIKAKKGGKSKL
Method in brief: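 Purified P. pyralis luciferase at 10 nM in 50 mM Tris Acetate (final), luminescence read within 5 minutes of enzyme addition to compounds. Activity normalised to PTC124 versus DMSO; concentration-response curves classed by r2, magnitude and activity.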

[2] = S16 Schwann cell viability assay (CellTiter-Glo assay) (AID 624031); settings: S16 rat Schwann cells viability, 24 h; series mostly up to 57.5 µM;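 note: cellular ATP luminescence as a viability measure; nearly all actives have a fitted effect of over 70% in size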
Method in brief: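 This viability control uses native rat S16 Schwann cells grown in DMEM plus 10% FBS. After a 24 h compound treatment at 37 °C, CellTiter-Glo luminescence reports ATP content, scaled against DMSO-treated and cell-free wells.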

[3] = S16 Schwann cell PMP22 intronic element firefly luciferase assay (AID 624032); settings: S16 rat Schwann cells, PMP22 element FLuc, 24 h; series mostly up to 57.5 µM; note: nearly all actives have a fitted effect of over 30% in size
Method in brief: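 Rat S16 Schwann cells stably carrying firefly luciferase driven by a PMP22 intronic element, in 10% FBS, treated 24 h at 37 C. ONE-Glo luminescence normalized to PTC124 control and DMSO (0%); curves classed by r2, magnitude and activity.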

CP260 = assay: qHTS profiling for inhibitors of Plasmodium falciparum proliferation (AID 504749); note: nearly all actives have a fitted effect of over 60% in size; settings: P. falciparum in erythrocytes, SYBR Green DNA, 72 h; series mostly up to 28.7 µM
Method in brief: (§1)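 Each compound contacts P. falciparum-infected red blood cells for 72 h at 37 C; lysis buffer (Tris, EDTA, saponin, Triton X, SYBR Green I) is added and fluorescence measured next morning; values normalized to controls.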

ICS = assay: as above; settings: P. falciparum in erythrocytes, SYBR Green DNA, 72 h; series mostly up to 28.7 µM
Method in brief: as §1

JCK = assay: as above; settings: P. falciparum in erythrocytes, SYBR Green DNA, 72 h; series mostly up to 28.7 µM
Method in brief: as §1

N140 = assay: as above; settings: P. falciparum in erythrocytes, SYBR Green DNA, 72 h; series mostly up to 28.7 µM
Method in brief: as §1

[4] = qHTS assay for small molecule antagonists of peroxisome proliferator-activated receptor delta signaling (AID 588535; active = well fitted inhibition curve with a large enough effect in the signal ratio, with a control signal flat, not every such curve was filed as active; the % refers to the signal ratio;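 for max response: cells co-treated with a PPAR-delta agonist as stimulator during compound exposure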); settings: HEK293T PPARd-UAS-bla, beta-lactamase FRET ratio, 18 h; 460 nm channel
Method in brief: (§2)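 Fluorescence from CCF4-loaded GeneBLAzer PPAR-delta-UAS-bla HEK293T cells (2 hrs RT loading) quantified reporter inhibition after an 18 hr, 37 C compound exposure across a titration.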

[5] = target: Peroxisome proliferator-activated receptor delta (Homo sapiens) (UniProt Q03181); assay: as above; settings: HEK293T PPARd-UAS-bla, beta-lactamase FRET ratio, 18 h; series mostly up to 76.7 µM
Chain of Peroxisome proliferator-activated receptor delta (Homo sapiens) (Q03181 whole entry, looked up): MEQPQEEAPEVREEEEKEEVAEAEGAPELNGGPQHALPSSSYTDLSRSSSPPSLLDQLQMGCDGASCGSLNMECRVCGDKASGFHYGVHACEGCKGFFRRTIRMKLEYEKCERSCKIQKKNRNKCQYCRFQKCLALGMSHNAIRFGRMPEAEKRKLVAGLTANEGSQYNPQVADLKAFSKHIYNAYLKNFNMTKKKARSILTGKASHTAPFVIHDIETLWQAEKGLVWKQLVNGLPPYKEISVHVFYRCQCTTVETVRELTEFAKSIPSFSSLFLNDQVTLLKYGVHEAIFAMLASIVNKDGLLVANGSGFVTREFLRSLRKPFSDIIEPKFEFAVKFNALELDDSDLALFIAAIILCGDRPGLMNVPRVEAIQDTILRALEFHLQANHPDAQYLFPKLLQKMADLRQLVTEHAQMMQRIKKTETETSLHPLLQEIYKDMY
Method in brief: as §2

[6] = target: Peroxisome proliferator-activated receptor gamma (Homo sapiens) (UniProt P37231); assay: qHTS assay for small molecule agonists of peroxisome proliferator-activated receptor gamma signaling (AID 588536; active = well fitted curve in the direction sought with a large enough effect in the signal ratio, with a control signal flat, not every such curve was filed as active; the % refers to the signal ratio); settings: HEK293 PPARg-UAS-bla, beta-lactamase ratio, 16 h, percent of rosiglitazone response, DMSO as zero; series mostly up to 76.7 µM
Chain of Peroxisome proliferator-activated receptor gamma (Homo sapiens) (P37231 whole entry, looked up): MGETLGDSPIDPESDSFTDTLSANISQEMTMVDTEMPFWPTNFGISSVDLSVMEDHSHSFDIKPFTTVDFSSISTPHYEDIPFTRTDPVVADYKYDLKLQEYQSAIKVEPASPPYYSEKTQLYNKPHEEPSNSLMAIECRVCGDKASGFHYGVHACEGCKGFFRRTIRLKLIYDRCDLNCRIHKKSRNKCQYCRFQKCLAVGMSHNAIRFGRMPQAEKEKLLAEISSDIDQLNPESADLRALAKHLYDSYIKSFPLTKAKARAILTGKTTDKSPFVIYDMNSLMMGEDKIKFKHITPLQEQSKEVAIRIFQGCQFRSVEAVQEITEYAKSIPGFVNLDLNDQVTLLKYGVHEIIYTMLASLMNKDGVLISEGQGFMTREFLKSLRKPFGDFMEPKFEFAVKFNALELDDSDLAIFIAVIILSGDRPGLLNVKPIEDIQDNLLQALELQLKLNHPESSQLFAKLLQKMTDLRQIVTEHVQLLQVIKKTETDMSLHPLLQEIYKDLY
Method in brief: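 Cells were plated and held 6–6.5 h at 37 C, then compounds were added as a titration series. After a further 16 h, CCF4 dye was loaded for 2 h at room temperature and emission at 460/530 nm recorded.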

[7] = target: Peroxisome proliferator-activated receptor gamma (Homo sapiens) (UniProt P37231); assay: qHTS assay for small molecule antagonists of peroxisome proliferator-activated receptor gamma signaling (AID 588537; active = well fitted inhibition curve with a large enough effect in the signal ratio, with a control signal flat, not every such curve was filed as active; the % refers to the signal ratio;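 note: reporter cells co-stimulated with 50 nM rosiglitazone agonist during compound treatment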); settings: HEK293 PPARg-UAS-bla, beta-lactamase ratio, antagonist mode; series mostly up to 76.8 µM
Method in brief: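 Fluorescence at 460 and 530 nm (405 nm excitation) reported beta-lactamase cleavage of CCF4 after 2 h room-temperature loading. HEK293 reporter cells in 1% charcoal/dextran-treated FBS had received compound and rosiglitazone for 16 h.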

[8] = target: Vitamin D3 receptor (Homo sapiens) (UniProt P11473); assay: qHTS assay for small molecule antagonists of vitamin D receptor signaling (AID 588541; calls by dose curve;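 note: receptor activated by calcitriol during compound treatment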); settings: HEK293T VDR-UAS-bla, beta-lactamase ratio, antagonist mode; series mostly up to 76.7 µM
Chain of Vitamin D3 receptor (Homo sapiens) (P11473 whole entry, looked up): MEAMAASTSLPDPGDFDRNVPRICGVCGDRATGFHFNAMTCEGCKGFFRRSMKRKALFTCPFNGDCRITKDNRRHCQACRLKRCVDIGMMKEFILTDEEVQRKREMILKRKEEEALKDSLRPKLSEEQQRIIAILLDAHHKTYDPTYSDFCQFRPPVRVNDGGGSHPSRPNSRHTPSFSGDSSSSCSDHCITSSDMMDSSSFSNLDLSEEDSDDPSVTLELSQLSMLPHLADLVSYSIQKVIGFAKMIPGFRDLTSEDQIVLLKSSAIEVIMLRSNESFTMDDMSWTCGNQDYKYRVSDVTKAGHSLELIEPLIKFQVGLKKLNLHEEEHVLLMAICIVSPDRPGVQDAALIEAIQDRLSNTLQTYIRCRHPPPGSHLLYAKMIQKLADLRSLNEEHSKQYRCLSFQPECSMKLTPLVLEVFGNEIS
Method in brief: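 VDR-UAS-bla HEK293T cells in 2% charcoal-stripped FBS were stimulated with 1-alpha,25-dihydroxyvitamin D3 (3 nM final) plus compound for 16 h at 37 C. The beta-lactamase CCF4 readout was normalized to 50 nM agonist and DMSO, and Hill fits gave IC50.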

[9] = target: Vitamin D3 receptor (Homo sapiens) (UniProt P11473); assay: qHTS assay for small molecule agonists of vitamin D receptor signaling (AID 588543; calls by dose curve); settings: HEK293T VDR-UAS-bla, beta-lactamase ratio, 16 h; series mostly up to 76.8 µM
Method in brief: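 Reporter cells (HEK293T, VDR-UAS-bla) were seeded in medium with 2% charcoal-stripped serum and incubated 5 h, then compounds in concentration series were added for 16 h at 37 °C. Stimulation was scaled between DMSO basal and 50 nM 1α,25-dihydroxyvitamin D3.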

[10] = target: Thyroid hormone receptor beta (Homo sapiens) (UniProt P10828); assay: qHTS assay for small molecule agonists of thyroid hormone receptor beta signaling (AID 588545; calls by dose curve); settings: TR-UAS-bla GripTite HEK 293, beta-lactamase ratio, agonist mode, 18 h, percent of T3 response, DMSO as zero; series mostly up to 76.7 µM
Chain of Thyroid hormone receptor beta (Homo sapiens) (P10828 whole entry, looked up): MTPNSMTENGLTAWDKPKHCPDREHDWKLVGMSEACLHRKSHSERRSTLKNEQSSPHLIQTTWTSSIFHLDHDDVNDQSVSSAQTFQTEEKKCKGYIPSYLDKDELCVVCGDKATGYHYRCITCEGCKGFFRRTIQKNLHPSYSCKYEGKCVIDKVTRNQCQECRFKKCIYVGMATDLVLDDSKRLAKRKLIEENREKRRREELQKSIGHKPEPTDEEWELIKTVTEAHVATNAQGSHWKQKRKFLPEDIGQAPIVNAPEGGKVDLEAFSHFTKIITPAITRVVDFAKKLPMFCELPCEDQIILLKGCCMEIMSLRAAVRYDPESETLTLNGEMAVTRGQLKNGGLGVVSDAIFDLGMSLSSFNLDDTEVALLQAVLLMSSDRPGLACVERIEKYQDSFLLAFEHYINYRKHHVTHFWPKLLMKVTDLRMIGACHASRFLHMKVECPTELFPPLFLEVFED
Method in brief: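 Agonist-mode beta-lactamase reporter assay, HEK 293 cells, 2% charcoal/dextran FBS; cells plated 4 hrs, compound 18 hrs at 37 C, CCF4 2 hrs RT. Normalized to 10 nM T3 (100%) and DMSO (0%); Hill fit gives EC50, efficacy.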

[11] = target: Thyroid hormone receptor beta (Homo sapiens) (UniProt P10828); assay: qHTS assay for small molecule antagonists of thyroid hormone receptor beta signaling (AID 588547; active = well fitted inhibition curve with a large enough effect in the signal ratio, with a control signal flat, not every such curve was filed as active; the % refers to the signal ratio;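 note: cells stimulated with 0.4 nM T3 agonist during compound exposure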); settings: TR-UAS-bla HEK293, beta-lactamase ratio, antagonist mode, 18 h
Method in brief: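 TR-UAS-bla GripTite HEK293 cells in 2% charcoal/dextran FBS medium; compounds 0.59 nM to 92 uM with T3 at 0.4nM final, 18 h at 37 C. Beta-lactamase read by CCF4 fluorescence (460/530 nm); Hill fits gave IC50 and efficacy.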

[12] = qHTS assay for small molecule agonists of the antioxidant response element (ARE) signaling pathway (AID 651741; active = well fitted activation curve with a large enough effect in the signal ratio; the % refers to the signal ratio); settings: HepG2 ARE-bla reporter, beta-lactamase FRET ratio, 16 h; series mostly up to 96 µM
Method in brief: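 Stably integrated ARE-beta-lactamase reporter HepG2 cells; 16 h compound incubation, 37 C; LiveBLAzer FRET substrate 2 h at room temperature; fluorescence intensity.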

[13] = qHTS assay for environmental chemicals that activate the Aryl hydrocarbon Receptor (AhR) signaling pathway (AID 651777); settings: 1A2-DRE human hepatoma cells, luciferase, 24 h; activation: stronger effect = higher value; note: nearly all actives have a fitted effect of over 15% in size
Method in brief: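 Following a 24 hr incubation with test chemicals at 37 C and 5% CO2, 1A2-DRE human hepatoma cells received One-Glo reagent; after 30 min at room temperature, luciferase output reflected CYP1A2 induction via AhR.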

[14] = target: Peroxisome proliferator-activated receptor alpha (Homo sapiens) (UniProt Q07869); assay: qHTS assay for small molecule agonists of the peroxisome proliferator-activated receptor alpha (PPARalpha) signaling pathway (AID 651778); settings: PathHunter PPARalpha complementation, chemiluminescence, 6 h; max response: stronger effect = higher value
Chain of Peroxisome proliferator-activated receptor alpha (Homo sapiens) (Q07869 whole entry, looked up, the tested form may be a part): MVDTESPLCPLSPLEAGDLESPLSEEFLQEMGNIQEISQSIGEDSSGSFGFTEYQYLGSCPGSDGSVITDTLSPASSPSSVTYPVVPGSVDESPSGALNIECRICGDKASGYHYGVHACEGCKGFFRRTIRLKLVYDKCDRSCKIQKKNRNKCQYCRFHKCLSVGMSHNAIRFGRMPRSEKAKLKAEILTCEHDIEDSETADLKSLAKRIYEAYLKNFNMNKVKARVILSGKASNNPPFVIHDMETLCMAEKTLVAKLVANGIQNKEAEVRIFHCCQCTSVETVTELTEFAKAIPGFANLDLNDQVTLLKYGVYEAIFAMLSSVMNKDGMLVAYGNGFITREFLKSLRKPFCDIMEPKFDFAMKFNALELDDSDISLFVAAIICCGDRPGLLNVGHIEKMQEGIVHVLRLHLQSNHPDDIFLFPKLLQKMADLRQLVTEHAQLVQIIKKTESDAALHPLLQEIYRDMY
Method in brief: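 Enzyme-fragment complementation assay in which ligand-bound PPARalpha translocates and forms an active enzyme that generates chemiluminescence. Cells were plated overnight, exposed to compound for 6 hr at 37 C, and then given detection reagent for 60 min at room temperature.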

[15] = qHTS assay for small molecule agonists of the antioxidant response element (ARE) signaling pathway measured by Nrf2-dependant transcriptional activity (AID 720636; active = well fitted curve in the direction sought with a large enough effect in the repeat runs; an effect the other way counts as inactive or inconclusive;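 note: HepG2 cells with an ARE-driven luciferase reporter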); settings: ARE-luc HepG2, Nrf2 luciferase reporter, 16 h; series mostly up to 92.4 µM
Method in brief: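 ONE-Glo luminescence, read 30 min after reagent addition at room temperature, reflected ARE reporter activity in HepG2 cells that had been incubated with compound for 16 hr at 37 C in 1% dialyzed FBS.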

[16] = target: Nuclear receptor subfamily 1 group I member 2 (Rattus norvegicus) (UniProt Q9R1A7); assay: qHTS assay for small molecule activators of the rat pregnane X receptor (rPXR) signaling pathway (AID 651751; call rule not given here); settings: rPXR reporter cells, luciferase (One-Glo), 24 h
Chain of Nuclear receptor subfamily 1 group I member 2 (Rattus norvegicus) (Q9R1A7 whole entry, looked up): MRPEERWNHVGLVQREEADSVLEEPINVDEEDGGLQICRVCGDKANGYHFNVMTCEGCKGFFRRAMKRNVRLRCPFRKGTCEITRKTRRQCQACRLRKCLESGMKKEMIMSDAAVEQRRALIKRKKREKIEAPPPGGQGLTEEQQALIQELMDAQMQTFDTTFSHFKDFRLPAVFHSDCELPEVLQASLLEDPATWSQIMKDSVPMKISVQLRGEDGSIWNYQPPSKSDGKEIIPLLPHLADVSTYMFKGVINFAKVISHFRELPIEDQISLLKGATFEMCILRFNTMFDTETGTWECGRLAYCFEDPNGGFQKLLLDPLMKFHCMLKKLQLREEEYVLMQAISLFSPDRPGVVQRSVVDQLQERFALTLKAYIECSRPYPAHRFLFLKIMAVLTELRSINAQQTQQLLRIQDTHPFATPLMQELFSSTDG

Row | SMILES | Potency [1] | Potency [2] | Potency [3] | Potency (CP260) | Potency (ICS) | Potency (JCK) | Potency (N140) | max response [4] | Potency [5] | outcome [6] | outcome [7] | outcome [8] | outcome [9] | outcome [10] | activity change % (negative = inhibition) [11] | Potency [12] | activation [13] | max response [14] | Potency [15] | max response [16]
1 | CC(C)CN(C[C@@H](OP(=O)(O)O)[C@H](Cc1ccccc1)NC(=O)O[C@@H]1CCOC1)S(=O)(=O)c1ccc(N)cc1 | inactive | inactive | inactive | inactive | inactive | inactive | inactive |  |  |  |  |  |  |  |  |  |  |  |  | 
2 | CCCCCCCCOC(=O)c1cc(O)c(O)c(O)c1 |  |  |  |  |  |  |  | -19.5% | inactive | inactive | inactive | inactive | inactive | inactive | -6.19% (inactive) | inactive | 0.999% (inactive) | -2.68% (inactive) | inactive | -0.212% (inactive)
3 | O=C(O)CCCCCCCCC(=O)O |  |  |  |  |  |  |  | 1.66% | inactive | inactive | inactive | inactive | inactive | inactive | 3.38% (inactive) | inactive | -2.45% (inactive) | -0.446% (inactive) | inactive | -1.81% (inactive)
4 | O=C(O)c1cc(O)c2c(c1)[C@H]([C@H]1c3cc(C(=O)O)cc(O)c3C(=O)c3c(O[C@@H]4OC(CO)C(O)C(O)C4O)cccc31)c1cccc(O[C@@H]3OC(CO)C(O)C(O)C3O)c1C2=O (stereo not given in full) | 16.1 µM (active) | inactive | inactive | inactive | inactive | inactive | inactive |  |  |  |  |  |  |  |  |  |  |  |  | 
